# In PubChem BioAssay AID1527 (The Scripps Research Institute Molecular Screening Center, 2009):
# Out of some 290,000 compounds screened, about 2,600 (0.9%) were called active.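 The calls were made as follows: active = inhibition above the mean of all tested compounds plus 3 SD, cutoff set per screening run (cut at about 7.5% in these data); inactive = the rest.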 The entries come from a sample that favours actives as a whole.
# Test system: VIM-2 metallo-beta-lactamase (Pseudomonas aeruginosa)
# Experiment: inhibition of VIM-2 nitrocefin hydrolysis – biochemical, epi-absorbance readout, Pseudomonas aeruginosa enzyme, primary screen (AID 1527);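 also: red hydrolysis product quenches plate fluorescence so inhibitors raise well fluorescence; 0% = enzyme with DMSO and 100% = DMSO without enzyme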
# Conditions: purified VIM-2, nitrocefin hydrolysis, epi-absorbance fluorescence; at 5.6 µM; active compounds read high
row,SMILES,inhibition
1,CCCCn1c(N)c(N(CC)C(=O)c2ccccc2C(F)(F)F)c(=O)[nH]c1=O,-0.36% (inactive)
2,COc1ccc(NC(=O)C2CCC(CNS(=O)(=O)c3csc(C(N)=O)c3)CC2)cc1OC (centres undefined),1.07% (inactive)
3,CC(C)(C)C(=O)CN1C2=NCCN2c2ccccc21,-3.12% (inactive)
4,O=C(c1ccco1)N1CCN(C(=O)c2cc(-c3ccccc3F)no2)CC1,-2.41% (inactive)
5,CCC(NC(=O)c1cc(COc2ccc(F)c(F)c2)on1)c1ccncc1 (centres undefined),1.14% (inactive)
6,COc1cc(/C=C2/SC(=S)N(Cc3ccccc3)C2=O)cc(OC)c1O,7.8% (active)
7,Cc1cc(C)n2nc(C(=O)NC(C)(C)C)nc2n1,-3.78% (inactive)
8,CN(C)Cc1c(O)ccc2c(=O)c(-c3ccccc3Cl)coc12,-1.33% (inactive)
9,COCCCNC(NC(=O)c1ccc(C)cc1)C(Cl)(Cl)Cl (centres undefined),-1.71% (inactive)
10,Cc1ccc2c(=O)cc(C(=O)NCCc3ccc(S(N)(=O)=O)cc3)oc2c1C,5.69% (inactive)
11,O=C(O)CS/C(=C\c1ccc(F)cc1)c1nc2ccccc2s1,2.23% (inactive)
12,COc1cccc2c(=O)n(CC(=O)N3CCCCCC3)ccc12,1.04% (inactive)
13,Cc1c(C)c2ccc(OCC(=O)N3CCN(c4cccc(Cl)c4)CC3)cc2oc1=O,-1.38% (inactive)
14,CCOC(=O)C(Cc1ccc(N)cc1)N1C(=O)c2ccccc2C1=O (centres undefined),-2.51% (inactive)
15,COc1ccc(OC)c(S(=O)(=O)n2c([N+](=O)[O-])cnc2C)c1,-2.01% (inactive)
16,CS(=O)(=O)N1CCCC(C(=O)Nc2ccccc2C(F)(F)F)C1 (centres undefined),-0.2% (inactive)
17,COc1ccc(-c2ccc(CNCCCN3CCOCC3)o2)cc1Cl,-0.71% (inactive)
18,CN1CCN(c2nc(Nc3ccc(O)cc3)nc3ccccc23)CC1,12.2% (active)
19,O=C(NCCCN1CCOCC1)c1ccccc1NS(=O)(=O)c1ccc(F)cc1,-1.71% (inactive)
20,Oc1ccc2ccc3cccc[n+]3c2c1,34.2% (active)

row,SMILES,inhibition
1,Cc1cc(=O)oc2ccc(OCC(=O)O)cc12,-3.22% (inactive)
2,CCOC(=O)N1CCC(N2Cc3cccc(C(=O)Nc4ccc(S(=O)(=O)N(CC)CC)cc4)c3C2=O)CC1,1.9% (inactive)
3,COC(=O)c1ccc(NC(=O)c2cc3c(CO)cnc(C)c3oc2=Nc2cccc(C(N)=O)c2)cc1,-0.03% (inactive)
4,Cc1cc(=O)oc2c(C(=O)c3ccccc3)c(OCC(N)=O)ccc12,-0.26% (inactive)
5,C=CCOCCN(C)C1=NS(=O)(=O)c2ccccc21,-0.19% (inactive)
6,COc1cc(-c2cc(C(=O)OCC(=O)Nc3ccc4c(c3)OCO4)c3ccccc3n2)cc(OC)c1OC,2.83% (inactive)
7,Clc1ccc(C2=CSC3=Nc4cccc5cccc(c45)N23)cc1,1.95% (inactive)
8,Cc1cc(C)c2c(n1)nn1c(N3CCOCC3)cc(C)nc21,16.1% (active)
9,COc1ccc(Cc2nnc(NC(=O)Cc3cccs3)s2)cc1,-3.71% (inactive)
10,COC(=O)Cc1cc(=O)oc2c(C)c(O)ccc12,-5.11% (inactive)
11,COc1ccc(C(=O)Nc2nc(-c3ccc(S(=O)(=O)N4CCOCC4)cc3)cs2)cc1,-4.64% (inactive)
12,S=c1[nH]nc(COc2ccccc2)n1-c1ccccc1,-1.69% (inactive)
13,Cc1[nH]n(-c2ccccc2)c(=O)c1N=Nc1ccccc1C(=O)N1CCCCC1,-0.74% (inactive)
14,O=C1c2ccccc2C(=O)c2c1cccc2N1CCN(Cc2ccccc2)CC1,-2.44% (inactive)
15,CCC(=C/c1sc2ccc3ccccc3c2[n+]1C)/C=C1\Sc2ccc3ccccc3c2N1C,18.2% (active)
16,Cc1ccc(C2CCN(C(=S)Nc3cccc(Cl)c3)C2)cc1 (centres undefined),-1.21% (inactive)
17,O=S(=O)(c1ccc(Br)cc1)N1CCC(c2nc3ccccc3[nH]2)CC1,-4.39% (inactive)
18,Cc1cc(N/N=C\c2ccc(Br)cc2)nc(-n2nc(C)cc2C)n1,-1.15% (inactive)
19,Cc1nc(/N=C(\N)NC(=O)NC2CCCCC2)nc2ccccc12,-2.89% (inactive)
20,CCN(CC)C(=O)CSC(Nc1cccc(F)c1)=C(C#N)C#N,-4.85% (inactive)

row,SMILES,inhibition
1,COc1ccccc1C(=O)NNC(=O)CCN1C(=O)/C(=C\c2ccccc2)SC1=S,-3.54% (inactive)
2,CCN1CCN(c2ccc(NC(=O)c3cnccn3)cc2)CC1,11.1% (active)
3,CCCC1=Nc2cc(C(=O)NCCN3CCCC3)ccc2Sc2ccccc21,-3.66% (inactive)
4,COc1cccc(NC(=O)c2cc(S(=O)(=O)N3CCc4ccccc43)cn2C)c1,-2.53% (inactive)
5,CC(C(=O)NC1CCCCC1)N1C(=O)c2cccc3cccc1c23 (centres undefined),0.01% (inactive)
6,N#Cc1cc([N+](=O)[O-])ccc1NCC1CCCO1 (centres undefined),-4.39% (inactive)
7,Cc1ccc(NS(=O)(=O)c2cn(C)c(=O)n(C)c2=O)c(C)c1,-0.4% (inactive)
8,Cc1ccc(CNC(=O)C2CCCN2S(=O)(=O)c2ccc3c(c2)C(C)(C)C(=O)N3C)cc1 (centres undefined),-0.78% (inactive)
9,CC(=O)c1ccc(-c2ccc(Cn3c(C)nc4cc(N)c(C)nc43)cc2)cc1,21.7% (active)
10,Cn1c(=O)c2c(nc(N3CCOCC3)n2CCNC2=NCCC2)n(C)c1=O,16% (active)
11,O=C(NCC(=O)N1CCN(c2ncc(C(F)(F)F)cc2Cl)CC1)c1ccc(Br)o1,0.82% (inactive)
12,CC(NS(=O)(=O)c1ccccc1)c1n[nH]c(=S)n1-c1ccccc1 (centres undefined),14.9% (active)
13,COc1cc(/C=C2\CCCc3c2nc2ccccc2c3C(=O)O)cc(Cl)c1O,2.46% (inactive)
14,COc1cccc(CNC(=O)Cn2c(=O)oc3cc(S(=O)(=O)N4CCCCC4)ccc32)c1,-0.65% (inactive)
15,COc1cc(S(=O)(=O)N(Cc2cccs2)C2CC2)ccc1-n1cnnn1,-1.52% (inactive)
16,COc1ccc(C(C(=O)NC2CCCCC2)N(C(=O)c2snc(C(N)=O)c2N)c2ccccc2OC)cc1 (centres undefined),-3.87% (inactive)
17,Cc1cccnc1CC(C)NC(=O)c1cc(COc2cncc(Cl)c2)on1 (centres undefined),-1.87% (inactive)
18,O=C(CCCCCn1c(=S)[nH]c2cc3c(cc2c1=O)OCO3)N1CCN(c2ccc(F)cc2)CC1,-4.83% (inactive)
19,CCOC(=O)c1sc(NC(=S)n2cc(C)cn2)c(C(=O)OCC)c1C,-2.26% (inactive)
